Laboratory results as given in the supplement of paper PMC12494721.
Counter-ions that a name gives are not always drawn.

Legend:
Conditions in all cases: incubation time: 27 h, anaerobic, 37 °C;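 for the amine columns active = adjusted P below 0.05 in both replicates with a change the same way and a mean fold change under 0.8 or over 1.25; inactive = the rest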
[1] = system: Clostridium sporogenes DSM 1664; assay: growth (OD595) fold change vs plate DMSO controls (fold change (ratio)); higher = more growth
Outline: (§1)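 Each value is the mean of 2 biological replicates, and fold changes above 1.5 were set to NA. The underlying readings were taken at 595 nm from shaken anaerobic mGAM cultures in 96-well plates after 27 h at 37 °C. They were blank-subtracted, corrected for compound background using 20 µM compound solutions in water, and converted to OD with a calibration factor of 5. Growth is the fold change relative to the median of the plate DMSO controls.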

Escherichia coli IAI1 [2] = assay: as above
Outline: as §1

[3] = system: Klebsiella aerogenes DSM 30053; assay: as above
Outline: as §1

[4] = system: Ruminococcus gnavus DSM 108212; assay: as above
Outline: as §1

[5] = system: Klebsiella aerogenes DSM 30053; assay: fold change of Histamine concentration vs plate DMSO controls (fold change (ratio)); higher = more amine produced, active = hit call of the paper (significant change in both replicates, either direction)
Outline: (§2)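 Amines were quantified by LC–triple-quadrupole MS in dynamic MRM mode against external calibration curves, with drift correction within each batch. The samples were whole anaerobic mGAM cultures of four gut bacterial strains, grown for 27 h at 37 °C in 80 µL wells and extracted with cold acetonitrile/methanol with 0.1% formic acid, then centrifuged. Values are reported as fold change over DMSO controls on the same plate. The mean of 2 biological replicates is given.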

[6] = system: Clostridium sporogenes DSM 1664; assay: fold change of Tryptamine concentration vs plate DMSO controls (fold change (ratio)); higher = more amine produced, active = hit call of the paper (significant change in both replicates, either direction)
Outline: as §2

[7] = system: Ruminococcus gnavus DSM 108212; assay: as above
Outline: as §2

Escherichia coli IAI1 [8] = assay: fold change of Putrescine concentration vs plate DMSO controls (fold change (ratio)); higher = more amine produced, active = hit call of the paper (significant change in both replicates, either direction)
Outline: as §2

[9] = system: Klebsiella aerogenes DSM 30053; assay: as above
Outline: as §2

Escherichia coli IAI1 [10] = assay: fold change of Cadaverine concentration vs plate DMSO controls (fold change (ratio)); higher = more amine produced, active = hit call of the paper (significant change in both replicates, either direction)
Outline: as §2

[11] = system: Klebsiella aerogenes DSM 30053; assay: as above
Outline: as §2

[12] = system: Ruminococcus gnavus DSM 108212; assay: fold change of 2-Phenylethylamine concentration vs plate DMSO controls (fold change (ratio)); higher = more amine produced, active = hit call of the paper (significant change in both replicates, either direction)
Outline: as §2

SMILES	growth [1]	growth (Escherichia coli IAI1 [2])	growth [3]	growth [4]	fold change of Histamine concentration [5]	fold change of Tryptamine concentration [6]	fold change of Tryptamine concentration [7]	fold change of Putrescine concentration (Escherichia coli IAI1 [8])	fold change of Putrescine concentration [9]	fold change of Cadaverine concentration (Escherichia coli IAI1 [10])	fold change of Cadaverine concentration [11]	fold change of 2-Phenylethylamine concentration [12]
O=C1c2c(O)cccc2Cc2cccc(O)c21 [Anthralin] (20 µM)	1.07	0.981	1.03	0.95	1.05 (inactive)	1.1 (inactive)	0.996 (inactive)	1.02 (inactive)	1.01 (inactive)	0.992 (inactive)	0.999 (inactive)	0.91 (inactive)
CCN(CC)CCCC(C)Nc1c2ccc(Cl)cc2nc2ccc(OC)cc12 (stereo not drawn) [Quinacrine dihydrochloride hydrate] (20 µM)	1.09	1.03	0.892	1.36	1.03 (inactive)	1.1 (inactive)	1.07 (inactive)	1.03 (inactive)	0.928 (inactive)	0.982 (inactive)	0.996 (inactive)	1.08 (inactive)
COc1cc(NS(=O)(=O)c2ccc(N)cc2)nc(OC)n1 [Sulfadimethoxine] (20 µM)	0.79	0.992	1.1	1.01	0.891 (inactive)	1.05 (inactive)	1.29 (active)	0.887 (inactive)	0.946 (inactive)	0.888 (inactive)	1.03 (inactive)	1.53 (active)
CCN1CCCC(OC(=O)C(c2ccccc2)c2ccccc2)C1 (stereo not drawn) [Piperidolate hydrochloride] (20 µM)	1.1	1.01	0.987	0.893	1.02 (inactive)	1.07 (inactive)	1.01 (inactive)	1.02 (inactive)	1 (inactive)	1.02 (inactive)	0.993 (inactive)	1.06 (inactive)
CN(C)CCC(c1ccccc1)c1ccccn1 (stereo not drawn) [Pheniramine maleate] (20 µM)	1.03	0.982	0.985	0.784	1.02 (inactive)	0.954 (inactive)	0.877 (inactive)	0.896 (inactive)	1.01 (inactive)	1.27 (active)	0.986 (inactive)	0.798 (inactive)
CCOC(=O)C1=C[C@@H](OC(CC)CC)[C@H](NC(C)=O)[C@@H](N)C1 [Oseltamivir phosphate] (20 µM)	0.866	0.987	1.01	1.01	1.03 (inactive)	1.05 (inactive)	1.03 (inactive)	1.02 (inactive)	1 (inactive)	1.03 (inactive)	1 (inactive)	1.05 (inactive)
COc1ccc(CC2c3cc(OC)c(OC)cc3CC[N+]2(C)CCC(=O)OCCCCCOC(=O)CC[N+]2(C)CCc3cc(OC)c(OC)cc3C2Cc2ccc(OC)c(OC)c2)cc1OC (stereo not drawn) [Atracurium besylate] (20 µM)	0.945	1.13	0.964	1.13	1.01 (inactive)	1.15 (inactive)	1.1 (inactive)	1.09 (inactive)	0.953 (inactive)	1 (inactive)	1.03 (inactive)	1.05 (inactive)
Cc1cc(NC(=O)C2=C(O)c3ccccc3S(=O)(=O)N2C)no1 [Isoxicam] (20 µM)	1.11	1.05	0.997	1.02	0.996 (inactive)	1.02 (inactive)	1.02 (inactive)	1.03 (inactive)	1.01 (inactive)	0.969 (inactive)	0.994 (inactive)	0.947 (inactive)
CN(C)CCC(c1ccc(Br)cc1)c1ccccn1 (stereo not drawn) [Brompheniramine maleate] (20 µM)	0.959	1.17	1.07	1.17	0.891 (inactive)	1.2 (inactive)	1.1 (inactive)	0.981 (inactive)	0.943 (inactive)	1.2 (inactive)	1.03 (inactive)	1.14 (inactive)
O=C(NCCO[N+](=O)[O-])c1cccnc1 [Nicorandil] (20 µM)	1.03	0.985	0.928	1.35	1.06 (inactive)	1.04 (inactive)	1.03 (inactive)	1.05 (inactive)	1.03 (inactive)	0.981 (inactive)	1 (inactive)	1 (inactive)
CC(=O)NS(=O)(=O)c1ccc(NC(=O)c2ccccc2C(=O)O)cc1 [Phthalylsulfacetamide] (20 µM)	0.948	0.995	1.03	0.929	1.04 (inactive)	1.05 (inactive)	1.03 (inactive)	1.03 (inactive)	1.01 (inactive)	1.02 (inactive)	0.992 (inactive)	1.02 (inactive)
Cc1c(OCC(F)(F)F)ccnc1C[S+]([O-])c1nc2ccccc2[nH]1 (stereo not drawn) [Lansoprazole] (20 µM)	1	1.06	1.01	1.02	1.03 (inactive)	1.02 (inactive)	0.974 (inactive)	1.03 (inactive)	1.01 (inactive)	1.03 (inactive)	1.01 (inactive)	0.971 (inactive)
OC[C@H]1OC(O)[C@H](O)[C@@H](O)[C@@H]1O (stereo partly drawn) [Glucose/Dextrose] (50 µM)	1.15	0.989	1.01	1.19	1.03 (inactive)	1.01 (inactive)	0.971 (inactive)	0.982 (inactive)	0.872 (inactive)	1.11 (inactive)	1.09 (inactive)	0.935 (inactive)
COc1ccc(Cl)cc1C(=O)NCCc1ccc(S(=O)(=O)NC(=O)NC2CCCCC2)cc1 [Glibenclamide] (20 µM)	1.19	1	1.04	1.04	0.91 (inactive)	1.03 (inactive)	1.06 (inactive)	0.96 (inactive)	0.964 (inactive)	0.909 (inactive)	1.03 (inactive)	1.09 (inactive)
COC(=O)C1=C(C)NC(C)=C(C(=O)OCCN2CCN(C(c3ccccc3)c3ccccc3)CC2)C1c1cccc([N+](=O)[O-])c1 (stereo not drawn) [Manidipine Dihydrochloride] (20 µM)	0.816	1.01	1	0.934	1 (inactive)	0.799 (inactive)	0.848 (inactive)	0.983 (inactive)	1 (inactive)	1.01 (inactive)	0.997 (inactive)	0.9 (inactive)
CN(C)CCOC(=O)COc1ccc(Cl)cc1 [Meclofenoxate hydrochloride] (20 µM)	1.13	1.02	1.01	0.995	1.11 (inactive)	0.931 (inactive)	0.958 (inactive)	1 (inactive)	1.01 (inactive)	1.02 (inactive)	0.979 (inactive)	0.895 (inactive)
C[C@H](CCC(=O)O)[C@H]1CC[C@H]2[C@@H]3C(=O)C[C@@H]4CC(=O)CC[C@]4(C)[C@H]3CC(=O)[C@]12C [Dehydrocholic acid] (20 µM)	0.917	0.968	0.94	0.872	1.02 (inactive)	0.96 (inactive)	0.987 (inactive)	0.975 (inactive)	1.01 (inactive)	0.982 (inactive)	1.01 (inactive)	0.859 (inactive)
CCN(CC)CCNC(=O)c1cc(Br)c(N)cc1OC [Bromopride] (20 µM)	0.874	1.03	1.05	1.12	1.01 (inactive)	1 (inactive)	1 (inactive)	1.02 (inactive)	0.998 (inactive)	0.967 (inactive)	1.01 (inactive)	1.02 (inactive)
CCCC(CCC)C(=O)O[C@H]1C[C@H]2CC[C@@H](C1)[N+]2(C)C [Anisotropine Methylbromide] (20 µM)	1.04	1.07	0.99	1.01	0.986 (inactive)	1.06 (inactive)	1.04 (inactive)	1.03 (inactive)	0.962 (inactive)	0.948 (inactive)	0.99 (inactive)	1.06 (inactive)
CC(C)[N+](C)(CCOC(=O)C1c2ccccc2Oc2ccccc21)C(C)C [Propantheline bromide] (20 µM)	1.03	0.986	1	0.994	1 (inactive)	0.971 (inactive)	0.96 (inactive)	1.02 (inactive)	0.992 (inactive)	1.01 (inactive)	0.996 (inactive)	0.963 (inactive)
C[C@]12CC[C@@H]3c4ccc(O)cc4C[C@@H](CCCCCCCCC[S+]([O-])CCCC(F)(F)C(F)(F)F)[C@H]3[C@@H]1CC[C@@H]2O (stereo partly drawn) [Fulvestrant] (20 µM)	1.25	1.06	1.03	1.13	0.97 (inactive)	0.98 (inactive)	1.2 (inactive)	0.954 (inactive)	0.979 (inactive)	0.974 (inactive)	1.02 (inactive)	1.21 (inactive)
Cn1cc([S+](C)[O-])c(=O)c2ccc(F)cc21 (stereo not drawn) [Flosequinan] (20 µM)	0.995	1	1.01	1.06	1.03 (inactive)	0.946 (inactive)	0.958 (inactive)	0.994 (inactive)	1.02 (inactive)	1.04 (inactive)	0.999 (inactive)	0.938 (inactive)
Nc1nc2n[nH]nc2c(=O)[nH]1 [Azaguanine-8] (20 µM)	0.886	1.05	1.01	0.846	1.04 (inactive)	0.988 (inactive)	0.924 (inactive)	1.01 (inactive)	0.968 (inactive)	1.01 (inactive)	1.03 (inactive)	0.882 (inactive)
O=C(O)c1ccccc1C(=O)Nc1ccc(S(=O)(=O)Nc2nccs2)cc1 [Phthalylsulfathiazole] (20 µM)	0.901	0.981	0.96	1.09	1 (inactive)	1.1 (inactive)	0.948 (inactive)	1.03 (inactive)	1.01 (inactive)	1.04 (inactive)	0.987 (inactive)	0.919 (inactive)
